Compound activity from PubChem BioAssay.
PfHsp40 yeast – rescue of yeast from PfHsp40 toxicity, primary screen, S. cerevisiae, ATP luminescence; growth rescue, % at 12.5 µM; actives 0.68% (n = 340,000); S. cerevisiae expressing PfHsp40, growth rescue; AID 504582, 2011; in the data active means growth rescue above about 28%, passing the limit was not always enough;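 further: yeast W303a lacking pdr1 and pdr3 grown in galactose medium; growth measured after three days at 30 °C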
BJeLR viability – MLPCN primary cell-based screen for lethality selective to Ras in HRASV12 cells | BJeLR (HRASV12) viability, CellTiter-Glo ATP luminescence, 48 h | inhibition, % (no concentration beside the values) | actives 0.17% (n = 300,000); in the data active means inhibition above about 50%
SSB-PriA inh – inhibitors of Klebsiella pneumoniae PriA binding to SSB C-terminal tail, primary screen, biochemical, AlphaScreen; AlphaScreen SSBct-PriA binding, biotinylated peptide; actives 0.6% (n = 430,000); PriA–SSB C-terminal tail interaction (Klebsiella pneumoniae); inhibition, % at 33 µM; in the data active means inhibition mostly above about 37%, no sharp cut-off; inactive means mostly below about 20%;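 further: plate controls were negative control peptide for no effect and reference peptide for full effect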
PrP 5UTR inh – inhibition of PrP 5' UTR reporter expression. inhibition, % (no concentration beside the values). cell-based PrP 5' UTR mRNA reporter, plate reader. actives 0.35% (n = 340,000); in the data active means inhibition above about 52%; further: 0 = median of the neutral control wells
PrPC TRFRET – inhibitors of human cell surface prion protein PrPC, primary screen, cell-based, TR-FRET. Major prion protein (Homo sapiens), P04156. TR-FRET read-out. inhibition, % at 13.8 µM. actives 0.43% (n = 370,000). AID 720596, 2013; in the data active means inhibition above about 24%; further: 0% = median of the test wells and 100% = reference compound wells
Y pestis TopoI – Yersinia pestis topoisomerase I inhibitors, primary screen, biochemical, cleavage product accumulation, plate reader, single point. DNA topoisomerase I (Yersinia pestis CO92). Y. pestis Topo-I cleavage product accumulation. activity, % at 10 µM. actives 0.064% (n = 360,000); in the data active means activity above about 50%, passing the limit was not always enough
An asterisk follows results filed as active; i = inactive; . = no result shown; ! = a repeat was not active. The list is not random: actives were taken first. Their share in the collection is about 1.7%.

SMILES | PfHsp40 yeast | BJeLR viability | SSB-PriA inh | PrP 5UTR inh | PrPC TRFRET | Y pestis TopoI
Oc1ccc(COC2CCCCC2)c2cccnc12 | . | . | 108.0* | . | . | .
CN1CCOc2ccc(NC(=O)c3ccccc3C(F)(F)F)cc2C1=O | . | . | -6.0 | . | . | .
COc1ccc(NC(=S)N(CCC(C)C)C2CCN(C(C)C)CC2)cc1 | 0.2 | -5.8 | 15.1 | -17.7 | -2.2 | -10.3
O=C(Nc1ccc(Cl)cn1)c1cccc(S(=O)(=O)N2CCCCC2)c1 | 70.4* | -14.1 | -4.3 | -12.2 | 1.2 | 16.1
Cc1ccccc1CN1C(=O)CN(S(C)(=O)=O)CC1(C)C(=O)Nc1c(C)cccc1C (stereo not drawn) | . | . | . | . | -6.7 | .
CCCCCn1c(NS(=O)(=O)c2ccc(C)cc2)c(S(=O)(=O)c2ccc(C)cc2)c2nc3ccccc3nc21 | . | . | 67.0* | . | . | .
CCOC(=O)[C@]12Cc3cc(Cl)ccc3[C@H]1N(C1CCCCC1)C(=O)c1cc(OC)ccc12 | . | . | . | . | 46.8* | .
CC1CCc2cccc(C(=O)O)c2N1 (stereo not drawn) | . | . | 0.0 | . | . | .
COc1ccc(C)cc1NC(=O)Cn1c(C)cc(C)c(S(=O)(=O)c2ccc(C)cc2)c1=O | . | . | -4.0 | . | . | .
O=[N+]([O-])c1cc(/C=N/N2CCCCC2)ccc1Cl | 0.5 | -6.1 | . | -49.3 | 2.1 | 6.4
Cc1cccc(C(=O)CC(=O)c2cc(Cl)ccc2O)c1 | 81.8* | -24.2 | -7.1 | -12.7 | . | -7.7
CCc1ccc(CSc2nccn2-c2ccccc2)cc1 | -0.4 | 2.1 | 63.0* | 1.6 | 2.4 | 29.3
Cc1ccc2nc(-c3ccc(NS(=O)(=O)c4cn(C)c(=O)n(C)c4=O)cc3)sc2c1 | . | . | 19.0 | . | . | .
O=C(CSc1ccc(-c2ccccn2)nn1)Nc1ccc(Cl)c(Cl)c1 | . | . | 27.7 | . | . | .
N#Cc1cccc(C(=O)N2CCCC[C@H](c3ccc(F)cc3)C2)c1 | . | . | -4.0 | . | . | .
COc1cc(C=NNc2ccc(S(=O)(=O)Nc3ccccc3C(=O)O)cc2[N+](=O)[O-])ccc1O | 9.7 | . | 49.0* | -10.2 | -15.7 | -12.3
COc1ccc(C2SCC(=O)Nc3c2c(=O)[nH]n3C2CCCCCC2)cc1 (stereo not drawn) | 0.8 | -3.2 | -13.5 | -7.3 | 1.7 | 0.2
Cn1ncc2c(O/N=C(\N)c3ccc(C(C)(C)C)cc3)ncnc21 | 72.9* | 99.5* | . | -2.1 | . | 1.8
O=C(CSc1nccn(-c2cccc(F)c2)c1=O)Nc1ccc(Cl)cc1F | 173.3* | 7.0 | -3.5 | -10.9 | 10.2 | 11.2
Cc1ccc2[nH]c3c(=O)n(N)c(C)nc3c2c1 | -1.1 | -2.5 | -4.6 | -40.1 | 6.8 | 10.3
O=C(NNC(=O)c1ccccn1)c1ccccn1 | . | . | 57.5* | . | . | .
Cc1ncc([N+](=O)[O-])n1CCSc1nc2ccccc2s1 | . | . | 13.0 | . | . | .
O=C(c1cccs1)c1coc2ccc(O)cc12 | 47.8* | -2.6 | -7.5 | -101.2 | 5.4 | -3.8
COc1cc(Nc2ccc(NC(=O)c3ccc4c(c3)OCO4)cc2)nc(C)n1 | . | . | -6.0 | . | . | .
CCOC(=O)c1ccccc1NC(=O)CSc1nccn1Cc1ccc2c(c1)OCO2 | . | . | 43.0* | . | . | .
SMILES | PfHsp40 yeast | BJeLR viability | SSB-PriA inh | PrP 5UTR inh | PrPC TRFRET | Y pestis TopoI
COc1ccc(C)cc1Nc1c2c(nc3ccccc13)CCC2 | 0.6 | 56.0* | -0.3 | 53.7 | 20.9 | 16.7
COc1cnc(-c2ccccn2)nc1Sc1ccccc1Cl | 2.6 | 6.2 | 83.0* | -13.8 | 7.7 | 5.0
COc1ccc(NC(=O)c2ccc3nn(CC(=O)Nc4ccccc4C(F)(F)F)c(=O)n3c2)cc1 | . | . | -7.0 | . | . | .
Cc1ccc(CN(CC(O)COc2cccc3[nH]cc(C)c23)C(C)(C)C)cc1 (stereo not drawn) | 0.0 | -21.9 | 1.4 | -8.9 | -8.1 | -1.6
Cc1ccccc1CSc1n[nH]c(=O)c2cc(-c3ccco3)nn12 | . | . | 29.0 | . | . | .
CCOc1ccccc1NC(=O)C(=O)NCC1CCN(c2cnccn2)CC1 | . | . | -4.0 | . | . | .
Fc1ccc(Nc2nc(NCCCn3ccnc3)nc3nc[nH]c23)cc1 | . | . | 29.0* | . | . | .
O=C(Cn1c(S(=O)(=O)Cc2ccccc2)nc2ccccc21)N1CCN(c2ccccc2)CC1 | . | . | 54.0* | . | . | .
CC(=O)Nc1cccc(-c2cc(-c3c(Cl)cccc3Cl)no2)c1 | 356.9* | 1.0 | -2.2 | -0.1 | 13.0 | 2.8
COc1ccc(Nc2cc(C)ncn2)cc1 | . | . | -2.0 | . | . | .
CC(C)=NN=c1scc(C)n1Cc1ccco1 | . | . | 0.3 | . | . | .
COc1ccc(-c2cn3c(C)c(C(=O)Nc4ccncc4)sc3n2)cc1 | 0.3 | -0.2 | -4.8 | -8.9 | 10.2 | 25.2
CC(=NNC(=S)N1CCN(C2CCCCCC2)CC1)c1ccccn1 | 81.2* | . | -4.2 | 18.0 | 13.4 | 1.3
Clc1ccc(-n2ncc3c(NCc4cccs4)ncnc32)cc1 | 0.4 | -7.3 | -11.0 | -31.2 | -1.6 | -4.0
CC(C)(C)OC(=O)NCc1ccc(NC(=O)c2nc[nH]c2C(=O)NCCCNC(=O)c2[nH]cnc2C(=O)Nc2ccc(CNC(=O)OC(C)(C)C)cc2)cc1 | -1.7 | . | -11.1 | 22.5 | . | 79.2*
Cc1cccc(Nc2nc(-c3cccs3)cs2)n1 | 11.0 | -0.8 | 6.2 | -118.7 | 12.5 | 2.7
O=C(N/N=C/c1sc(N2CCOCC2)nc1-c1ccccc1)c1ccccc1O | 238.4* | -13.5 | . | -8.7 | -6.7 | -6.1
Cc1nc(N2CCN(C(=O)c3cc(-c4cccs4)nn3C)CC2)cc(C(F)(F)F)n1 | . | . | 2.0 | . | . | .
COC(=O)c1ccccc1SCc1csc(C)n1 | 0.0 | 7.9 | -3.6 | -20.3 | 8.9 | 6.2
CC(=O)n1cc(N(C(=O)CCl)c2ccccc2)c2ccccc21 | 8.0 | 100.4* | -25.1 | 0.9 | -8.2 | -5.0
Cc1ccc2sc(N(CCCN(C)C)C(=O)c3ccc(S(=O)(=O)N(C)C4CCCCC4)cc3)nc2c1C | -0.4 | 2.7 | 40.0*! | -3.6 | -11.7 | 3.0
NNC(=O)c1nc[nH]c1C(=O)Nc1ccccn1 | -0.1 | 10.3 | 59.0*! | 53.0 | 0.2 | 4.7
COc1ccc(C)c2sc(N(Cc3cccnc3)C(=O)c3nc4ccccc4s3)nc12 | . | . | -5.0 | . | . | .
CN1CCN(C(=S)c2ccc3c(c2)OCO3)CC1 | . | . | -7.0 | . | . | .
COc1cccc(C(=O)Nc2nnc(Cc3ccc(S(=O)(=O)C(C)C)cc3)o2)c1 | . | . | -3.0 | . | . | .
SMILES | PfHsp40 yeast | BJeLR viability | SSB-PriA inh | PrP 5UTR inh | PrPC TRFRET | Y pestis TopoI
COc1ccc(-c2oc3ccccc3c2C#Cc2cncn2C)cc1 | 336.4* | . | -6.5 | -20.4 | -1.1 | 19.5
CC(C)(C)c1ccc(-c2cc(-c3ccccc3O)[nH]n2)cc1 | 33.7* | -11.7 | -15.9 | 41.6 | 3.3 | -11.8
C=CCNc1oc(Cc2cccc3ccccc23)nc1C#N | -0.5 | -1.1 | 3.3 | 3.6 | 3.1 | 11.2
COc1ccc(CCNc2nc(-c3ccccn3)cs2)cc1OC | 0.9 | -12.3 | 39.2* | -18.7 | -3.2 | 7.6
COc1ccc(N2CCN(C(CNC(=O)C3CCCCC3)c3cccnc3)CC2)cc1 (stereo not drawn) | -1.0 | -5.6 | 2.0 | 1.8 | 2.9 | -4.6
CC1=CC(C)(C)N2C(=O)C(=Nc3ccc(O)cc3)c3cccc1c32 | -0.2 | 1.4 | 39.7* | -12.2 | -13.6 | 5.4
O=C(CSc1nccn1Cc1ccc2c(c1)OCO2)Nc1ccc2c(c1)OCCO2 | . | . | 11.0 | . | . | .
O=C(NN=Cc1cc(Cl)ccc1O)c1ccncc1 | . | . | 67.1* | . | . | .
